The structures appear in SMILES notation. The campaign covered roughly 52,000 compounds. About 4,300 (8.3%) were called active. What follows is part of a selection rich in actives, with near analogues and random picks from the rest. A number with no mark means an inactive call. Cut-off read from the data, not from the text of the source: active = survival mostly below about 52% (no sharp cut-off); inactive = mostly above about 56%.

This assay deals with DeltatarO mutant. In words: growth inhibition of S. aureus wild type versus tarO mutant, primary screen, teichoic acid synthesis inhibitors, RN4220, OD600 (AID 463173). The following applies: OD600, 18 h, active compounds read low, screened at 18.75 µg/mL (by protocol).
In the case of `Cc1ccc(S(=O)(=O)NC(C)(C)CN2CCCCC2)cc1`, the survival is 96%.
The value for `Cc1ccc(N2CC(c3nc(-c4ccc(Cl)cc4)no3)CC2=O)cc1F` (centres undefined) was 98%; that for `CCOC(=O)C1CCCN(C(=O)c2nn(-c3ccc(C)cc3)c(=O)c3c2c2ccccc2n3C)C1` (centres undefined) was 90%.
For `CN(C(=O)c1ccccc1)C1CCS(=O)(=O)C1` (centres undefined) the value was 90%; for `O=C(NCCN1CCOCC1)c1cnn2c(C(F)F)cc(-c3ccccc3)nc12`, 86%.
The value for `CC(C)c1ccc2oc(-c3cccc(NC(=O)c4ccc5c(c4)OCCO5)c3)nc2c1` was 28% (active); that for `Cc1ccc2c(CNCc3cccc(Cl)c3)c(C(=O)O)n(Cc3ccc(F)cc3Cl)c2c1` was 70%; that for `CCN(c1ccc(C)cc1C)S(=O)(=O)c1nnc(NC(=O)c2ccc(F)cc2)s1` was 14% (active).
In the case of `CCn1cc(CNC(=O)c2cc(-c3ccc(C)cc3)nc3ccc(Br)cc23)c(C)n1`, the survival is 40% (active).
The value for `Cc1ccc(C(=O)N(Cc2ccc(N(C)C)cc2)CC2CCCO2)cc1` (centres undefined) was 50%; that for `COc1ccc(CCn2nnnc2CN2CCN(Cc3ccccc3)CC2)cc1OC` was 82%.
Turning to `Cc1ccc(C)c(CN2C(=O)c3ccccc3Sc3ccc(C(=O)NCCCOC(C)C)cc32)c1`, the survival is 89%.
The value for `Cn1c(=O)c2c(nc(SCC(=O)Nc3ccccc3F)n2Cc2ccc(Cl)cc2)n(C)c1=O` was 80%; that for `COc1ccc(CCNc2nc3ccccc3c3nc(-c4cccc(C)c4)nn23)cc1OC` was 20% (active); that for `CCn1cc(C(=O)N2CCN(c3ccccc3F)CC2)c(=O)c2cc(S(=O)(=O)N(C)C3CCCCC3)ccc21` was 79%.
With `CCC1CCCCN1C1CC(=O)N(c2ccc(NC(C)=O)cc2)C1=O` (centres undefined), the survival was 96%.
The value for `COc1ccc(NC(=O)NCCc2c(C)nn(C)c2C)c(OC)c1` was 90%; that for `CCNS(=O)(=O)c1cccs1` was 96%.
The value for `CCCC(O)c1nc2ccccc2n1Cc1ccccc1OC` (centres undefined) was 105%; that for `CCC(=O)Nc1sc2c(c1C(=O)Nc1ccc(Br)cc1)CCCCC2` was 135%; that for `CCOc1ccc(Nc2c(S(=O)(=O)c3ccc(C)cc3)cnc3cc(OC)c(OC)cc23)cc1` was 70%.
The value for `Cc1ccc(NS(=O)(=O)c2ccc(-c3cc(C)no3)cc2)c(Br)c1` was 75%; that for `O=C(NCCCN1CCN(c2ccc(F)cc2)CC1)c1cc2c(Cl)nc3ccccc3c2s1` was 91%.
On to `CCc1ccc(NC(=O)c2ccc(NS(=O)(=O)c3c(C)noc3C)cc2)cc1`, for which the survival is 48%.
Take `CCC1CN(C(=O)NCc2ccccc2)c2cc(Cl)ccc2O1` (centres undefined): the survival is 46% (active).
`COC(=O)c1ccc(CSc2nc3c(c(=O)[nH]2)CCC3)cc1`: the survival was 85%.
The value for `CCOc1ccc(NC(=O)CSc2cn(CCNC(=O)c3ccccc3F)c3ccccc23)cc1` was 71%.
Turning to `Cc1nc(N2CCCC2)c2c(C(=O)Nc3ccc(Br)cc3F)c(C)oc2n1`, the survival was 25% (active).
The value for `O=c1c2ccc(N3CCOCC3)c3cccc(c32)c2nc3ccccc3n12` was 90%; that for `Cc1ccc2c(c1)C(c1ccccc1)N(C(=O)COc1ccc(Cl)cc1Cl)CC(=O)N2` (centres undefined) was 49% (active); that for `Cc1ccc2oc(-c3ccc(Cl)c(NC(=O)Cc4ccccc4)c3)nc2c1` was 95%.
The value for `O=C(CSc1ccccc1)Nc1c[nH]c(=O)[nH]c1=O` was 78%.
For `CCc1c(C)nc2nncn2c1Nc1ccc(Cl)cc1` the value was 91%; for `Cc1ccc(NC(=O)NC(C)c2c(-n3cccc3)sc(C)c2C)cc1F` (centres undefined), 64%; for `CC(C)CN1CCc2nc(N3CCN(C)CC3)ncc2C1`, 83%.
Consider `COC(=O)CN1C(=O)CSc2ccc(S(=O)(=O)Nc3ccc(F)c(Cl)c3)cc21`, for which the survival was 83%.
The value for `O=C(Nc1ccc(S(=O)(=O)N2CCCCC2)cc1)C1CCCCC1` was 97%; that for `O=C1c2cccc3cccc(c23)N1c1ccccc1` was 77%; that for `CCC(C(=O)Nc1cc(OC)ccc1OC)n1c(C)c2cnn(-c3ccccc3)c(=O)c2c1C` (centres undefined) was 107%.
The value for `O=C(CN1C(=O)C(c2ccc(F)cc2)=NC12CCCCCC2)Nc1ccccc1Cl` was 84%.
For `CC(C)N(C(=O)Cn1cc(S(=O)(=O)Cc2ccc(C(F)(F)F)cc2)c2ccccc21)C(C)C`, the survival is 54%.
For `CCCCc1ccc(C(=O)Nc2ccc3nc(N(CC)CC)cc(C)c3c2)cc1` the value was 109%; for `Cc1ccc(-n2ncc3c(NCc4ccccc4)ncnc32)cc1C`, 70%.
For `CC1CCN(S(=O)(=O)c2ccc(NC(=O)Nc3ccccc3)cc2)CC1` the value was 9% (active); for `CC(=O)c1c(C)n(-c2cccc(Cl)c2)c2ccc(OC(=O)c3ccccc3)cc12`, 77%.
For `CCOC(=O)Cn1c(=O)n(CC2CCCO2)c2nc(-c3ccc(CC)cc3)nc(C(N)=O)c21` (centres undefined) the value was 72%; for `O=C(Nc1cc(-c2nc3ccccc3o2)ccc1Cl)c1cc([N+](=O)[O-])ccc1N1CCOCC1`, 57%.
As to `CCOc1ccc(S(=O)(=O)NCC(c2ccc(N(C)C)cc2)N2CCCC2)cc1` (centres undefined), the survival was 107%.
The value for `CCOC(=O)c1ccc(NC(=O)CN2C(=O)C(C)(C)c3ccccc32)cc1` was 115%; that for `Cn1nnnc1SCCCNCc1cccc(OCc2ccccc2)c1` was 85%; that for `CCOc1ccc(NC(=O)CN(Cc2ccccc2)S(=O)(=O)c2ccc(Cl)cc2)cc1` was 78%.
The value for `O=C(Nc1sc2c(c1C(=O)NCC1CCCO1)CCCC2)c1cc(=O)c2ccccc2o1` (centres undefined) was 50%; that for `Cc1cc(F)ccc1S(=O)(=O)Nc1cc2c(C(=O)O)c(C)oc2c2ccccc12` was 39% (active).
For `Cc1nc(N)sc1C(C)(C)C` the value was 86%; for `COc1ccccc1NC(=O)c1cc(S(=O)(=O)N2CCc3ccccc32)ccc1F`, 81%; for `CCOc1ccccc1N1CCN(S(=O)(=O)c2ccc(C3CCCCC3)cc2)CC1`, 50%.
`C[n+]1ccn(CC(=O)c2ccccc2)c1`: the survival was 78%.
The value for `O=C(c1ccc(F)cc1)C1CCN(S(=O)(=O)c2ccc(F)cc2)CC1` was 95%; that for `CCOc1ccc(N(C(=O)c2ccc(Cl)cc2)S(=O)(=O)c2ccc3c(c2)n(C)c(=O)n3C)cc1` was 37% (active).
With `Cc1cccc(NC(=O)C2CCC(CNS(=O)(=O)c3ccc(Br)s3)CC2)c1` (centres undefined), the survival is 52% (active).
The value for `CCSc1nc2c([nH]c3ccccc32)c(=O)n1CC` was 68%; that for `O=C(Cc1ccccc1)NC1CC(=O)N(c2ccccc2)C1` (centres undefined) was 87%; that for `CCOc1ccccc1N1CC(c2nc3ccccc3n2CCCOc2ccccc2)CC1=O` (centres undefined) was 68%.
For `CSc1cccc(NS(=O)(=O)c2ccc3[nH]cc(C(=O)N4CCCCCC4)c(=O)c3c2)c1` the value was 82%.
For `Cc1ccc2oc(-c3cccc(NC(=O)Cc4ccc(Cl)cc4)c3)nc2c1` the value was 72%.
For the molecule `Cc1ccc(C)c(N2CCN(S(=O)(=O)c3ccc4c(c3)n(C)c(=O)c(=O)n4C)CC2)c1`, the survival is 76%.
For `COc1ccc(C(=O)N/C(=C\c2cn(S(=O)(=O)N(C)C)c3ccccc23)C(=O)NCCCn2ccnc2)cc1` the value was 85%; for `Cc1ccc2nc(-c3ccc(Cl)c(NC(=O)COc4cccc(C)c4C)c3)oc2c1`, 48% (active); for `Cc1ccc(NC(=O)Nc2ccc3nc(N4CCN(C)CC4)cc(C)c3c2)cc1F`, 96%.
The value for `Cc1ccc(Cn2c(CNS(=O)(=O)c3ccc(Cl)s3)nc3cccnc32)cc1` was 124%; that for `CCOC(=O)C(CC)Sc1nnc2[nH]c(=O)cc(C)n12` (centres undefined) was 52% (active).
The value for `COC(=O)c1c(C)sc(-c2c(-c3ccc4c(c3)OCCO4)[nH]c3c2c(=O)[nH]c(=O)n3C)c1O` was 37% (active); that for `Cn1c(=O)c2cc(C(=O)N3CCN(c4cccc(C(F)(F)F)c4)CC3)sc2c2ccccc21` was 92%; that for `O=C(Nc1cccc(Cl)c1Cl)c1ccc2c(c1)N(Cc1cccc(Cl)c1)C(=O)c1ccccc1S2(=O)=O` was 108%.
For the molecule `CCOc1ccc(C(=O)CSc2nc3cc(C(=O)NC4CCCC4)ccc3c(=O)n2CC2CCCO2)cc1` (centres undefined), the survival is 8% (active).
In the case of `COC(=O)c1ccc(NCC(=O)c2ccccc2)cc1`, the survival was 64% (active).
For `CC(NC(=O)c1nn(C)c2c1CSc1ccccc1-2)c1ccccc1` (centres undefined), the survival was 76%.
For `O=C(O)CN1CCCCC1` the value was 89%; for `CS(=O)(=O)N(CC(=O)O)c1ccc(Cl)cc1`, 105%.
The value for `Cc1ccc(OCC(=O)Nc2cc(-c3nc4ccccc4[nH]3)ccc2C)c(C)c1` was 78%.
For `C=Cc1ccc(COc2ccc3oc(-c4ccccc4)c(C(=O)OCC)c3c2)cc1` the value was 45% (active); for `COc1cccc(C2C(C(=O)Nc3ccc(C)cc3C)=C(C)Nc3c(C(=O)Nc4cccc(C)c4)cnn32)c1OC` (centres undefined), 94%.
In the case of `O=C(Cn1cc(S(=O)(=O)N2CCCC2)c(S(=O)(=O)N2CCCC2)c1)Nc1cccc(F)c1`, the survival is 98%.
For `Cc1cc(N2CCCCC2)nc2ccc(NC(=O)c3ccc(F)cc3)cc12` the value was 51%.
For `CCc1c(C)nc2cc(-c3ccc(OC)c(OC)c3)nn2c1NCC(C)(C)CN(C)C` the value was 98%.
The value for `Cc1cc(C)c(C#N)c(SCC(=O)Nc2sc3c(c2C#N)CCC(C(C)(C)C)C3)n1` (centres undefined) was 75%.
As for `CCN(Cc1ccccc1)S(=O)(=O)c1cc(Br)cc2c1N(C(=O)C1CC1)CC2`, the survival was 58%.
For `COc1ccc(NC(=O)c2sc3nc4c(cc3c2N)CCCCCC4)c(OC)c1` the value was 62%.
Take `CNC(=O)c1ccc(Nc2nnc(-c3ccc(C)c(S(=O)(=O)N4CCOCC4)c3)c3ccccc23)cc1`: the survival was 61%.

Source of the values: PubChem BioAssay AID463173 (ICCB-Longwood Screening Facility, Harvard Medical School, 2010).
